Molecules are shown by their SMILES. Unmarked numbers belong to inactive results. Inconclusive results are not listed. The source made the active and inactive calls. Calls follow the shape of the dose curve; as a rule, active = well fitted curve in the direction sought with a large enough effect; inconclusive = small, poorly fitted or top-dose-only effect, or another doubt; inactive = no such curve, though single readings can be large; an effect the other way counts as inactive or inconclusive. Where a SMILES comes first, the peptide text is derived from it. Bridges are numbered along the chain shown (N, C = ends). [ ]: non-standard residue; d: D form. The star is where a group is joined. X1 = CCC(C)C(N)C1=NC(C(=O)*)CS1; dOrn = NCCC[C@@H](N)C(=O)O

Assay [1] can be described thus: Primary fluorescence-based thiol-reactive (MSTI) qHTS assay for identification of artifact compounds. (AID 1845221). Also: nearly all actives have a fitted effect of over 65% in size. Also: potency is read from the fitted curve at half-maximal effect.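 As to activity change, negative = thiol reactive: series mostly up to about 54 µM; thiol-reactive compounds lower the probe fluorescence signal.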 In outline:
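A multi-concentration qHTS design tested compounds against 4 uM MSTI, pH 7.4 phosphate-buffered saline. Plates were protected from light for 1 h at room temperature before imaging fluorescence.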
(In general: In qHTS, concentration-response curves come from the screen itself.)

The test system of assay [2] is Nanoluciferase (engineered Oplophorus gracilirostris luciferase). The experiment in a line: Primary Nanoluciferase (NLuc) qHTS assay for identification of artifact compounds. (AID 1845222).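 Also: NLuc secreted into diluted conditioned medium of S16 cells; series mostly up to about 54 µM; 0% = DMSO and -100% = no enzyme.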 In outline: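 Using secreted nanoluciferase in S16 culture medium (0.22 um filtered, 1:55 dilution), compounds were preincubated 15 min at RT. Signal was generated with Nano-Glo reagent (1:100) over 5 min.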

Assay [3] can be described thus: Primary redox qHTS assay for identification of artifact compounds. (AID 1845223).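 Also: 0% = DMSO and 100% = reference compound.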 In outline: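 Amplex Red (25 uM) and HRP (250 mU/mL) in HBSS, with compounds for 15 min, then 250 uM DTT for 30 min, room temperature, dark. Fluorescence 525/598 nm read; normalized to DMSO and 10 uM DA3003; Hill fit.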

In the case of `NS(=O)(=O)OC[C@@H]1C[C@@H](n2ccc3c(N[C@H]4CCc5ccccc54)ncnc32)C[C@@H]1O`, the Potency result in assay [1] and in assay [2] was “inactive” throughout.

Regarding `CC(=O)N[C@H]1[C@H](O[C@H]2CC[C@@]3(C)C(CC[C@]4(C)C3CC=C3C5CC(C)(C)CC[C@]5(C(=O)O)[C@H](O[C@@H]5O[C@H](CO)[C@@H](O)[C@H](O)[C@H]5O)C[C@]34C)C2(C)C)O[C@H](CO[C@@H]2OC[C@H](O)[C@H](O)[C@H]2O[C@@H]2OC[C@@H](O)[C@H](O)[C@H]2O)[C@@H](O)[C@@H]1O` (stereo partly drawn), the activity change, negative = thiol reactive in assay [1] was -21.6% [at 11.5 µM]. Further, in assay [2], the activity, negative = inhibition was -3.44% [at 11.6 µM].

Regarding `CCC(C)C(N)C1=NC(C(=O)N[C@@H](CC(C)C)C(=O)N[C@H](CCC(=O)O)C(=O)N[C@H](C(=O)N[C@H]2CCCCNC(=O)[C@H](CC(N)=O)NC(=O)[C@@H](CC(=O)O)NC(=O)[C@H](Cc3cnc[nH]3)NC(=O)[C@@H](Cc3ccccc3)NC(=O)[C@H]([C@@H](C)CC)NC(=O)[C@@H](CCCN)NC2=O)[C@@H](C)CC)CS1` (stereo partly drawn) (X1-L[dE]IK[dOrn]I[dF]H[dD]N; lactam 4-C), the Potency result in assay [1], in assay [2] and in assay [3] was “inactive” in each case.

Turning to `CC(C)=CC/C=C(/C)[C@H]1CC[C@]2(C)[C@@H]1[C@H](O)CC1[C@@]3(C)CC[C@H](O)C(C)(C)[C@@H]3[C@@H](O[C@@H]3O[C@H](CO)[C@@H](O)[C@H](O)[C@H]3O[C@@H]3O[C@@H](C)[C@H](O)[C@@H](O)[C@H]3O)C[C@]12C` (stereo partly drawn), the Potency entry in assay [1], in assay [2] and in assay [3] was “inactive” each time.

For `C=C1CC[C@H]2[C@@](C)(CCC(O)[C@@]2(C)CO)[C@@H]1C/C=C(/C(=O)O)C(O)CO` (stereo partly drawn), in assay [1], the Potency is 6.56 µM (active). For the same molecule, the Potency result in assay [2] and in assay [3] was “inactive” throughout.

(Values after PubChem BioAssay (NCATS).)
